Laboratory results: PubChem BioAssay
For some of these results: Entries with a potency or affinity are not part of this list. Calls of active or inactive are those of the source.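 How the source made its calls, unless noted: active means signal rise over 3 SD above mean of control wells given weak agonist, in both repeats and first screen; inactive means the rest.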

Assays:
[1] = system: TRPC4 beta (transient receptor potential cation channel C4), mouse; assay: activators of mouse TRPC4 channel, confirmation, cell-based, Fluo4 calcium, HEK293 TRPC4beta/mu-opioid, duplicates, 10 µM (AID 2426;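 active means fluorescence ratio normalized to control raised more than 50% in primary screen plus both repeat runs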;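 on activation: percent rise of integrated ratio over buffer wells lacking compound which define 0%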); conditions: Fluo4 calcium fluorescence, at 10 µM; active compounds read high
[2] = system: transient receptor potential cation channel C4 beta (TRPC4), mouse; assay: activators of mouse TRPC4 channel, confirmation, cell-based, second round, Fluo4, HEK293 TRPC4beta/mu-opioid, 1 µM (AID 2461;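 active means primary screen active and over 50% activation in each of two duplicate runs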;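 on activation: 0% = wells without test compound as baseline of integrated fluorescence ratio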); conditions: Fluo4 calcium fluorescence, at 1 µM; active compounds read high
[3] = system: TRPC4 (transient receptor potential cation channel C4 beta), mouse; assay: positive allosteric modulators of mouse TRPC4, confirmation, cell-based, second round, Fluo-4, HEK293 TRPC4beta/mu-opioid, 1 µM (AID 2554;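 active means primary screen hit whose fluorescence ratio, in both repeats, exceeds the weak agonist control mean by 3 SD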); conditions: DAMGO EC20, Fluo-4 calcium flux, at 1 µM; active compounds read high
[4] = system: TRPC4 beta (transient receptor potential cation channel C4), mouse; assay: positive allosteric modulators of mouse TRPC4, confirmation, cell-based, Fluo-4, HEK293 TRPC4beta/mu-opioid (AID 2555;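 active means primary screen hit whose calcium fluorescence ratio, in both repeats, exceeds the weak agonist control mean by 3 SD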); conditions: DAMGO EC20, Fluo-4 calcium flux, at 10 µM; active compounds read high
[5] = molecular target: Short transient receptor potential channel 4 (Mus musculus) (UniProt Q9QUQ5); assay: inhibitors of mouse TRPC4 channel, confirmation, cell-based, Fluo4, HEK293 TRPC4beta/mu-opioid (AID 2636;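 active means calcium signal cut by more than 3 SD below the full-agonist control yet still positive, in both repeats and the earlier primary screen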); conditions: DAMGO, Fluo4 calcium flux, at 10 µM; active compounds read high
[6] = molecular target: Short transient receptor potential channel 4 (Mus musculus) (UniProt Q9QUQ5); assay: inhibitors of mouse TRPC4 channel, confirmation, cell-based, second round, Fluo4, HEK293 TRPC4beta/mu-opioid, 1 µM (AID 2637;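 active means calcium signal ratio cut to more than 3 SD under the fully stimulated control mean yet still positive, in both repeats and the primary screen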); conditions: Fluo4 calcium flux, DAMGO, at 1 µM; active compounds read high
[7] = molecular target: Short transient receptor potential channel 4 (Mus musculus) (UniProt Q9QUQ5); assay: TRPC4 positive allosteric modulators, dose response, cell-based, HEK293 TRPC4/mu-opioid, Fluo-4 calcium, EC20 DAMGO (AID 434941;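 active means earlier screen potentiator hit that boosts the TRPC4 ion channel at some dose, with a dose response; inactive means no potentiation, no dose response, or not a prior hit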;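 further: calcium entry triggered by an EC20 dose of DAMGO at the co-expressed mu-opioid receptor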)
[8] = molecular target: Short transient receptor potential channel 4 (Mus musculus) (UniProt Q9QUQ5); assay: mouse TRPC4 channel inhibitors, dose response, cell-based, HEK293 TRPC4/mu-opioid, Fluo-4 calcium (AID 434942;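 active means primary screen inhibitor hit that blocks the TRPC4 channel at some tested dose, yielding a dose curve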)
[9] = molecular target: Short transient receptor potential channel 6 (Mus musculus) (UniProt Q61143); assay: inhibition of mouse TRPC6 channel, confirmation, selectivity assay for TRPC4 inhibitor project, cell-based, HEK293, membrane potential dye, duplicate (AID 434948;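 active means active in primary screen and both duplicates, each dropping signal beyond three positive-control SD with fluorescence still positive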); conditions: HEK293 TRPC6, membrane potential dye fluorescence, at 10 µM, stimulated with maximal-effect acetylcholine; active compounds read high
[10] = molecular target: Short transient receptor potential channel 6 (Mus musculus) (UniProt Q61143); assay: activation of mouse TRPC6 channel, confirmation, selectivity assay for TRPC4 activator project, cell-based, HEK293, membrane potential dye, duplicate (AID 434950;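 active means membrane potential signal rise above negative control mean plus 3 SD in both duplicates, also active in the earlier TRPC4 screen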;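 on activation: 0% = buffer only wells and 100% = acetylcholine maximal-effect wells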); conditions: HEK293 TRPC6, membrane potential fluorescence, at 10 µM; active compounds read high
[11] = molecular target: Short transient receptor potential channel 6 (Mus musculus) (UniProt Q61143); assay: TRPC6 potentiation by TRPC4 potentiator hits, confirmation, selectivity assay for TRPC4 potentiator project, HEK293 cells, membrane potential dye, duplicate (AID 434952;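 active means compound raising the membrane signal above positive-control mean plus 3 SD in both repeats, and a primary screen hit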); conditions: HEK293 TRPC6, membrane potential dye fluorescence, at 10 µM, maximal acetylcholine added after compound; active compounds read high
[12] = molecular target: Short transient receptor potential channel 4 (Mus musculus) (UniProt Q9QUQ5); assay: calcium flux activators in TRPC4/5HT1a cells, counter-screen for TRPC4 activator project, cell-based, second counter screen, HEK293 TRPC4/5HT1a, Fluo-4 (AID 434977;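 active means calcium signal rise above buffer-control mean plus 5 SD in both duplicates, and also a hit in the primary screen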;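 on activation: plate controls were assay buffer for no effect and maximal serotonin response for full effect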); conditions: Fluo-4 calcium flux, at 10 µM; active compounds read high
[13] = calcium flux inhibitors in TRPC4/5HT1a cells, confirmation, counter-screen for TRPC4 inhibitor project, cell-based, second counter screen, HEK293 TRPC4/5HT1a, Fluo-4 (AID 434978;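 active means primary screen active whose calcium signal fell more than 3 SD beyond the full-serotonin control mean in both duplicate plates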;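 further: serotonin given first at submaximal then at maximal dose after compound preincubation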); conditions: Fluo-4 calcium flux, at 10 µM, serotonin added to trigger calcium flux; active compounds read high
[14] = system: TRPC4 (mouse), co-expressed with 5HT1a in HEK293; assay: calcium flux potentiators in TRPC4/5HT1a cells, confirmation, counter-screen for TRPC4 potentiator project, cell-based, second counter screen, HEK293 TRPC4/5HT1a, Fluo-4 (AID 434979); conditions: Fluo-4 calcium flux, at 10 µM, serotonin added at its EC20 dose; active compounds read high
[15] = calcium flux activation in mu-opioid HEK293 cells, confirmation, counter-screen for TRPC4 activator project, cell-based, HEK293 mu-opioid receptor line (AID 449723;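 active means hit in primary screen, with calcium signal over 5 SD above buffer well mean in both duplicates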;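 further: counter screen cells carry the mu-opioid receptor alone and lack TRPC4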); conditions: Fluo-4 calcium fluorescence, at 10 µM; active compounds read high
[16] = calcium flux enhancement in mu-opioid HEK293 cells, confirmation, counter-screen for TRPC4 allosteric potentiator project, cell-based, HEK293 mu-opioid receptor line (AID 449724;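 active means calcium signal rise more than 3 SD above the low-dose agonist control mean, in both duplicate plates and the primary screen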); conditions: Fluo-4 calcium flux, at 10 µM, compound added before EC20 DAMGO stimulus; active compounds read high

Short transient receptor potential channel 4 (Mus musculus), sequence (Q9QUQ5 whole entry, looked up): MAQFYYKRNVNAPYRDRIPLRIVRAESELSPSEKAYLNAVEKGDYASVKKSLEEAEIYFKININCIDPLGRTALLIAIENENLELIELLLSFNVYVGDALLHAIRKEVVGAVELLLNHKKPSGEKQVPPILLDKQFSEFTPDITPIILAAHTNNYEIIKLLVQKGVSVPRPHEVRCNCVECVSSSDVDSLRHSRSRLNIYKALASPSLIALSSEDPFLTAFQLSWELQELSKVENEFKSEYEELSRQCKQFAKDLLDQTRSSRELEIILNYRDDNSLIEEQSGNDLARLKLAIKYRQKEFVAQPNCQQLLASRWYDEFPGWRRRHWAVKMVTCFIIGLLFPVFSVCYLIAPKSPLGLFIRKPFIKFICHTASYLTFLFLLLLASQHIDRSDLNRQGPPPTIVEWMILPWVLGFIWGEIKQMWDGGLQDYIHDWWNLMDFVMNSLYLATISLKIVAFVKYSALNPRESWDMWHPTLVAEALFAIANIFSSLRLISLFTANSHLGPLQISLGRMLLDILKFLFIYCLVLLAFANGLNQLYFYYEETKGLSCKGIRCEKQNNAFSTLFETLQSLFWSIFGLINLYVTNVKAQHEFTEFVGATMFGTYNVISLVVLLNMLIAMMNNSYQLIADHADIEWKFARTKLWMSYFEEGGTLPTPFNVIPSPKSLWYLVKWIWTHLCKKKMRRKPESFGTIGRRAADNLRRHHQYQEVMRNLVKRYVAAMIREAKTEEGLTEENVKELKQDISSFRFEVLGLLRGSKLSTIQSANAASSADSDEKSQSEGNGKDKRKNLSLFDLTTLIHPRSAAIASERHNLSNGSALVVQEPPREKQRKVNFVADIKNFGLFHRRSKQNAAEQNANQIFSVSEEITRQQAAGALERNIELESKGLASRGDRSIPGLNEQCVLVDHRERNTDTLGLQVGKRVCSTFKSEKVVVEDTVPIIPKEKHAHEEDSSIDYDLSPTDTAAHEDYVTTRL
Short transient receptor potential channel 6 (Mus musculus), sequence (Q61143 whole entry, looked up): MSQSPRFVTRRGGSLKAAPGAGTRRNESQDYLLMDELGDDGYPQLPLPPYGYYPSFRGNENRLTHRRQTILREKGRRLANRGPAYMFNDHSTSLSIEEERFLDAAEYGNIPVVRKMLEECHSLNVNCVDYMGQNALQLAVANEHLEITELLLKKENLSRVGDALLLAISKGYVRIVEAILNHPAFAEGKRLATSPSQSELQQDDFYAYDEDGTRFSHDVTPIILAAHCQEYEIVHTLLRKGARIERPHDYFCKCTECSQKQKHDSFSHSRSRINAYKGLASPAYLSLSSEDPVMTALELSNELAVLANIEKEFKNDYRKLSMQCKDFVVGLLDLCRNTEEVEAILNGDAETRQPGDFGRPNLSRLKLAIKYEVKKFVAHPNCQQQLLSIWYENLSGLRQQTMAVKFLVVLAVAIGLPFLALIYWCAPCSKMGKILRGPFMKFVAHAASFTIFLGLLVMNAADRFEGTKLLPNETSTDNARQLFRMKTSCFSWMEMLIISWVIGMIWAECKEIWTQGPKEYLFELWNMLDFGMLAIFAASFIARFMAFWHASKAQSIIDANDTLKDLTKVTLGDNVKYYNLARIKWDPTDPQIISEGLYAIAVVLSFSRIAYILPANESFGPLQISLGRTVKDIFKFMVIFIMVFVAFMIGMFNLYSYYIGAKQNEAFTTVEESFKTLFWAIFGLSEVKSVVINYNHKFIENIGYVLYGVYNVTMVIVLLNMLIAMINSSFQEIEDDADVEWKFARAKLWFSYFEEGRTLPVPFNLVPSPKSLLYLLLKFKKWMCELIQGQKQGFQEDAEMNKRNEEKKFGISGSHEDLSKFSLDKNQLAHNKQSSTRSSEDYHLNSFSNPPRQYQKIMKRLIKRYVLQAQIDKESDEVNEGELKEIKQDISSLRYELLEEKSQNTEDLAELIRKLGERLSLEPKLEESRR

O=C(Nc1nnc(-c2ccccc2Cl)o1)c1nc2ccccc2s1
inactive: outcome [2] | outcome [3] | outcome [4] | outcome [5] | outcome [6] | outcome [7] | outcome [8] | outcome [9] | outcome [10] | outcome [11] | outcome [13] | outcome [14] | outcome [16]
active: activation [1] 143% | activation [12] 91.4% | activation [15] 30.2%

CCOc1ccc2ncc(C(=O)c3ccc(OC)cc3)c(N3CCN(CC)CC3)c2c1
inactive: outcome [2] | outcome [3] | outcome [4] | outcome [5] | outcome [6] | outcome [7] | outcome [8] | outcome [9] | outcome [10] | outcome [11] | outcome [12] | outcome [13] | outcome [14] | outcome [15] | outcome [16]
active: activation [1] 196%

CCc1cccc(CC)c1NC(=S)NCC(c1cccnc1)N(C)C (stereo unspecified)
active: activation [1] 79% | activation [2] 67% | activation [10] 46%
inactive: outcome [3] | outcome [4] | outcome [5] | outcome [6] | outcome [7] | outcome [8] | outcome [9] | outcome [11] | outcome [12] | outcome [13] | outcome [14] | outcome [15] | outcome [16]

COc1ccc(C(CNC(=O)C(C)c2ccc3cc(OC)ccc3c2)N(C)C)cc1 (stereo unspecified)
active: activation [1] 243% | activation [2] 98% | activation [10] 63% | activation [12] 8.72%
inactive: outcome [3] | outcome [4] | outcome [5] | outcome [6] | outcome [7] | outcome [8] | outcome [9] | outcome [11] | outcome [13] | outcome [14] | outcome [15] | outcome [16]

c1ccc2c(c1)CCN(c1ncnc3c1[nH]c1ccccc13)C2
inactive: outcome [1] | outcome [2] | outcome [3] | outcome [4] | outcome [5] | outcome [6] | outcome [7] | outcome [8] | outcome [9] | outcome [10] | outcome [11] | outcome [12] | outcome [13] | outcome [14] | outcome [15] | outcome [16]

CC(c1cccnc1)N(CCN(C)C)C(=O)Nc1ccc(Cl)c(Cl)c1 (stereo unspecified)
active: activation [10] 34%
inactive: outcome [1] | outcome [2] | outcome [3] | outcome [4] | outcome [5] | outcome [6] | outcome [7] | outcome [8] | outcome [9] | outcome [11] | outcome [12] | outcome [13] | outcome [14] | outcome [15] | outcome [16]

Cc1ccc(C2N(c3ccc(Cl)c(Cl)c3)C(=O)C3CCCN32)o1 (stereo unspecified)
active: activation [1] 53% | potentiation [3] 9% | potentiation [4] 22% | activation [12] 13.8% | potentiation [14] 20%
inactive: outcome [2] | outcome [5] | outcome [6] | outcome [7] | outcome [8] | outcome [9] | outcome [10] | outcome [11] | outcome [13] | outcome [15] | outcome [16]

COc1ccc(C(=O)NC(=S)NNC(=O)c2c(-c3ccccc3)noc2C)cc1OC
active: activation [10] 39% | activation [12] 24.4%
inactive: outcome [1] | outcome [2] | outcome [3] | outcome [4] | outcome [5] | outcome [6] | outcome [7] | outcome [8] | outcome [9] | outcome [11] | outcome [13] | outcome [14] | outcome [15] | outcome [16]

CN(C)C(CNC(=S)Nc1cccc(Cl)c1)c1cccnc1 (stereo unspecified)
inactive: outcome [3] | outcome [4] | outcome [5] | outcome [6] | outcome [7] | outcome [8] | outcome [9] | outcome [10] | outcome [11] | outcome [12] | outcome [13] | outcome [14] | outcome [15] | outcome [16]
active: activation [1] 77% | activation [2] 110%

CN(C)C(CNC(=O)Cc1cccc(C(F)(F)F)c1)c1ccco1 (stereo unspecified)
active: activation [1] 83% | activation [10] 29%
inactive: outcome [2] | outcome [3] | outcome [4] | outcome [5] | outcome [6] | outcome [7] | outcome [8] | outcome [9] | outcome [11] | outcome [12] | outcome [13] | outcome [14] | outcome [15] | outcome [16]

COC(=O)c1ccccc1N=Nc1c(N)[nH][nH]c1=O
active: activation [1] 87% | potentiation [3] 69% | potentiation [4] 54% | activation [12] 51.2% | potentiation [14] 46.3%
inactive: outcome [2] | outcome [5] | outcome [6] | outcome [7] | outcome [8] | outcome [9] | outcome [10] | outcome [11] | outcome [13] | outcome [15] | outcome [16]

Cc1ccccc1OCC(=O)NNC(=S)NC(=O)c1ccco1
inactive: outcome [2] | outcome [3] | outcome [4] | outcome [5] | outcome [6] | outcome [7] | outcome [8] | outcome [9] | outcome [11] | outcome [13] | outcome [14] | outcome [15] | outcome [16]
active: activation [1] 103% | activation [10] 31.5% | activation [12] 42.5%

Cc1cc(OCCCn2ccnc2)ccc1[N+](=O)[O-]
active: activation [1] 134% | potentiation [14] 18.2%
inactive: outcome [2] | outcome [3] | outcome [4] | outcome [5] | outcome [6] | outcome [7] | outcome [8] | outcome [9] | outcome [10] | outcome [11] | outcome [12] | outcome [13] | outcome [15] | outcome [16]

OCCNCCSc1ccc(Cl)cc1
active: activation [1] 82% | activation [10] 39.5% | activation [12] 22.3%
inactive: outcome [2] | outcome [3] | outcome [4] | outcome [5] | outcome [6] | outcome [7] | outcome [8] | outcome [9] | outcome [11] | outcome [13] | outcome [14] | outcome [15] | outcome [16]

CN1CCCC(OC(=O)c2cc(Cl)cc(Cl)c2)C1 (stereo unspecified)
active: activation [1] 186% | activation [2] 112% | activation [10] 38.5% | activation [12] 67.9%
inactive: outcome [3] | outcome [4] | outcome [5] | outcome [6] | outcome [7] | outcome [8] | outcome [9] | outcome [11] | outcome [13] | outcome [14] | outcome [15] | outcome [16]

Cc1onc(-c2c(F)cccc2Cl)c1C(=O)N1CCN(c2ncc(Br)cn2)CC1
active: activation [1] 109% | activation [10] 42.5% | activation [12] 37.9%
inactive: outcome [2] | outcome [3] | outcome [4] | outcome [5] | outcome [6] | outcome [7] | outcome [8] | outcome [9] | outcome [11] | outcome [13] | outcome [14] | outcome [15] | outcome [16]
